High-throughput results from PubChem BioAssay.
Rows were chosen to be rich in hits. Some 2.7% of all compounds tested hit in one or more screens of this group.
Peg3 prom inh: inhibitors of Peg3 promoter | HeLa PEG-Prom luciferase reporter, luminescence, overnight | inhibition, % at 20 µM | 1.7% of 360,000 active;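 active = inhibition of at least 50% at 20 µM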
KKLEB cytotox: counter-screen for CF NF-kB inhibitors: cytotoxicity. KKLEB CF airway cells viability, ATPlite luminescence, overnight; hits give low values; cells stimulated with P. aeruginosa culture filtrate. activity change (cytotoxicity), % at 5 µM. 0.36% of 360,000 active. AID 602141;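 active = corrected activity change at or below -50% at 5 µM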
CF NFkB block: blocks PAF-induced NF-kB reporter in cystic fibrosis cells. AID 588850. 0.86% of 360,000 active. KKLEB NF-kB-GFP reporter, GFP fluorescence overnight. inhibition, % at 5 µM;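 active = at least 50% inhibition at 5 µM, scaled per plate between neutral and stimulator controls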;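 note: PAF is a Pseudomonas aeruginosa culture filtrate used as stimulus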
Shn3 inh set2: Schnurri-3 reporter inhibition in Clone20 osteoblasts | Clone20 osteoblast Shn3 3'UTR firefly luciferase, 24 h | inhibition, % at 12.5 µM | 0.52% of 360,000 active;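 active = mean inhibition of at least 75% with every replicate also reaching 75%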
HIF-2a inh: HIF-2a inhibition. inhibition, % at 18.8 µM. 786-0 RCC cells HIF-2a reporter, luciferase luminescence, overnight. 0.72% of 360,000 active;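 active = inhibition of the luminescence signal of 40% or more relative to plate controls, in a single-dose primary screen at 18.75 µM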
MITF TRPM1 inh: inhibitors of MITF-driven TRPM1 promoter in melanoma cells; SK-MEL-5 TRPM1 promoter luciferase, 24 h; inhibition, % at 12.5 µM; 0.83% of 330,000 active;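 active = mean inhibition across replicates of 60% or more, whatever share of single replicates reaches that level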
Large screens that a line does not name were inactive.

O=C(CN(c1cccc(C(F)(F)F)c1)S(=O)(=O)c1ccc(Cl)c([N+](=O)[O-])c1)NCc1ccccc1	none
Cc1ccc(-c2nn3c(C)nnc3c3ccccc23)cc1S(=O)(=O)NC(C)c1ccccc1 (stereo unspecified)	KKLEB cytotox -63
O=C(C[C@H]1C[C@@H]2c3cc(NC(=O)Nc4ccccc4F)ccc3O[C@@H]2[C@H](CO)O1)NCc1ccccn1	none (no result: MITF TRPM1 inh)
CCN1CCC(O)(/C=C/c2ccc(C(C)C)cc2)C(C(=O)/C=C/c2ccc(C(C)C)cc2)C1 (stereo unspecified)	Peg3 prom inh 104, MITF TRPM1 inh 67
COCC(C)NC(=O)CCS(=O)(=O)c1nc(-c2ccc(OC)cc2)cc(C(F)(F)F)n1 (stereo unspecified)	Peg3 prom inh 110, KKLEB cytotox -76, CF NFkB block 86, HIF-2a inh 94
Cc1cc(C(=O)CSc2nc3ccccc3[nH]2)c(C)n1CC1CCCO1 (stereo unspecified)	Peg3 prom inh 102
CCOC(=O)C1CCN(C(=O)C2(NC(=O)NC3CCCCC3)CCCCC2)CC1	Peg3 prom inh 64
O=C(CCCN1C(=O)/C(=C/c2cccs2)SC1=S)NNC(=O)c1ccccc1O	HIF-2a inh 41
O=C(NCC1CCCO1)c1cc2ccccc2[nH]1 (stereo unspecified)	none
Cc1ccc(-n2cc(CNCCc3ncc(C)[nH]3)c(-c3ccc(F)cc3)n2)cc1	Peg3 prom inh 57
O=C(CSc1nc(C2CC2)nc2ccccc12)Nc1ccccc1	none
CCn1c(CCl)nc2cc(S(=O)(=O)N3CCOCC3)ccc21	Peg3 prom inh 71 (no result: MITF TRPM1 inh)
COc1ccccc1OCCn1nc2ccccc2c1OC	none (no result: Peg3 prom inh, KKLEB cytotox, CF NFkB block, Shn3 inh set2, MITF TRPM1 inh)
COC(=O)c1[nH]c2ccc(Cl)cc2c1NC(=O)CCN1CCN(C2CCCCC2)CC1	none
Cc1cn([C@H]2C[C@H](O)[C@@H](/C=C/C(=O)NCCC(C)C)O2)c(=O)[nH]c1=O	none (no result: MITF TRPM1 inh)
Nc1[nH]c(C(=O)c2ccccc2)c(-c2c(F)cccc2F)c1C(=O)c1ccc(Cl)c(Cl)c1	none (no result: Peg3 prom inh, KKLEB cytotox, CF NFkB block, Shn3 inh set2, MITF TRPM1 inh)
Cn1c(=O)c2cc(NC(=S)NCc3ccccc3F)ccc2n1Cc1cccc(C(F)(F)F)c1	none (no result: MITF TRPM1 inh)
O=C1c2ccc(Oc3cccc([N+](=O)[O-])c3)cc2C(=O)N1c1ccccn1	none
CCC(C)(C)NC(=O)C(c1ccc(F)cc1)N(Cc1ccc(OC)cc1)C(=O)c1cnccn1 (stereo unspecified)	none
COc1cccc(NC(=O)COC(=O)c2c3c(nc4ccccc24)CCC(C)C3)c1 (stereo unspecified)	Peg3 prom inh 71
CCOC(=O)C1(C)CCCN(C(=O)Cc2ccc3ccccc3c2)C1 (stereo unspecified)	none (no result: MITF TRPM1 inh)
Cc1nc2c(OCc3ccc(Cl)cc3)cccn2c1N(C)C(=O)CCC1CCCC1	none (no result: MITF TRPM1 inh)
CCCCNC(=S)N(C)/N=C/c1c(F)c(F)c(F)c(F)c1F	Peg3 prom inh 71
CCCSc1nc2c(cnn2-c2ccc(C)cc2)c(=O)[nH]1	Peg3 prom inh 61.4
CC(C)c1ccc(NC(=O)Nc2nc(C(N)COCc3ccccc3)cs2)cc1 (stereo unspecified)	Peg3 prom inh 110.0, Shn3 inh set2 93.1 (no result: MITF TRPM1 inh)
COC(=O)C[C@@H]1C=C[C@@H](NS(=O)(=O)c2ccc(OC)cc2)[C@@H](CO)O1	none (no result: Peg3 prom inh, KKLEB cytotox, CF NFkB block, Shn3 inh set2, MITF TRPM1 inh)
OC(c1cc(F)cc(Cl)c1)c1ncc(-c2ccccc2Cl)[nH]1 (stereo unspecified)	none (no result: MITF TRPM1 inh)
Cc1ccc(S(=O)(=O)Nc2ccc(O)c3ncccc23)cc1	Shn3 inh set2 92
Cn1cc(/C=C2/SC(=O)N(CC(=O)Nc3ccc4c(c3)OCO4)C2=O)c2ccccc21	KKLEB cytotox -66, CF NFkB block 58
O=C(CNC(=O)c1ccccc1)NCCCSc1ccccc1	none
O=S(=O)(O)c1ccc2c(c1)C(C(Cl)(Cl)Cl)OC(C(Cl)(Cl)Cl)O2 (stereo unspecified)	none
CC1(C(=O)NCc2cccs2)Cc2c(-c3ccc(C(N)=O)cc3)ccnc2O1 (stereo unspecified)	none (no result: MITF TRPM1 inh)
O=C(Nc1ccc(Cl)c(S(=O)(=O)N2CCOCC2)c1)c1ccc(OCC2CCCO2)cc1 (stereo unspecified)	Peg3 prom inh 103, MITF TRPM1 inh 72
COc1ccc(CCC(=O)O)c(C(CC(=O)O)C(=O)O)c1OS(=O)(=O)c1ccc(C)cc1 (stereo unspecified)	none (no result: MITF TRPM1 inh)
O=C(CN1C(=O)/C(=C/c2ccc(F)cc2)SC1=S)N1CCN(CCc2ccccn2)CC1	Peg3 prom inh 51.3
O=c1c(Br)ccc(Br)cc1Br	Peg3 prom inh 95, KKLEB cytotox -94, CF NFkB block 91, Shn3 inh set2 97, HIF-2a inh 89, MITF TRPM1 inh 102
